According to the supplement of paper PMC10849652:
The full data set covers some 7,900 targets. This sample favours those with a hit. About 0.6% of all pairs of compound and target were hits. A number with no mark means an inactive call.

Legend:
Assay in all cases: log2 fold change, soluble protein after heating vs DMSO (PISA); higher = thermal stabilisation; K562 cells, 10 uM, 30 min; active = over 0.2 and 3.5 SD of the protein, either way, in both replicates (recomputed)
[1] = compound: CC1=C(C=C(C=C1)NC(=O)C2=CC(=CC=C2)C(C)(C)C#N)NC3=CC4=C(C=C3)N=CN(C4=O)C
Summary of the method: (§1)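 For each measurement, 10 μM compound was applied for 30 min to K562 cells at 2×10^6 cells/mL. Aliquots were heated for 3 min across 48°C-58°C, pooled, and extracted in PBS with 0.5% NP-40 at 4°C; the supernatant after 21,000xg for 90 min was soluble protein. This was quantified by TMTpro 16plex LC-MS/MS with channel sums equalised, and thermal stability was reported relative to control samples from duplicates, on a log2 fold-change scale.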

[2] = compound: CC1=C(C=C(C=C1)NC(=O)C2=CC(=CC=C2)N(C)C)NC(=O)C3=CC=C(C=C3)O
Summary of the method: as §1

[3] = compound: CC1=CC=C(C=C1)SC2=C3C=C(SC3=CN=C2)C(=O)N
Summary of the method: as §1

[4] = compound: CC1=NC(=CC=C1)C2=C(N=C(N2)C(C)(C)C)C3=CC4=NC=CN=C4C=C3
Summary of the method: as §1

Nexturastat A = compound: CCCCN(Cc1ccc(C(=O)NO)cc1)C(=O)Nc1ccccc1 [Nexturastat A]
Summary of the method: as §1

vemurafenib = compound: CCCS(=O)(=O)Nc1ccc(F)c(C(=O)c2c[nH]c3ncc(-c4ccc(Cl)cc4)cc23)c1F [vemurafenib]
Summary of the method: as §1

[5] = compound: CCCS(=O)(=O)Nc1ccc(F)c(C(=O)c2c[nH]c3ncc(Cl)cc23)c1F
Summary of the method: as §1

[6] = compound: CCCc1cc(C)[nH]c(=O)c1CNC(=O)c1cc(-c2ccnc(N3CCN(C)CC3)c2)cc2c1cnn2C(C)C
Summary of the method: as §1

givinostat = compound: CCN(CC)Cc1ccc2cc(COC(=O)Nc3ccc(C(=O)NO)cc3)ccc2c1 [givinostat]
Summary of the method: as §1

barasertib = compound: CCN(CCCOc1ccc2c(Nc3cc(CC(=O)Nc4cccc(F)c4)[nH]n3)ncnc2c1)CCOP(=O)(O)O [barasertib]
Summary of the method: as §1

[7] = compound: CC[C@@H]1C(=O)N(C)c2cnc(Nc3ccc(C(=O)NC4CCN(C)CC4)cc3OC)nc2N1C1CCCC1
Summary of the method: as §1

volasertib = compound: CC[C@@H]1C(=O)N(C)c2cnc(Nc3ccc(C(=O)N[C@H]4CC[C@H](N5CCN(CC6CC6)CC5)CC4)cc3OC)nc2N1C(C)C [volasertib]
Summary of the method: as §1

[8] = compound: CC[C@H](C)N1C=C(C2=C(C=C(C=C21)C3=CN=C(C=C3)N4CCNCC4)C(=O)NCC5=C(C=C(NC5=O)C)C)C
Summary of the method: as §1

epoxomicin = compound: CC[C@H](C)[C@@H](C(=O)N[C@@H]([C@@H](C)O)C(=O)N[C@@H](CC(C)C)C(=O)[C@]1(CO1)C)NC(=O)[C@H]([C@@H](C)CC)N(C)C(=O)C [epoxomicin]
Summary of the method: as §1

[9] = compound: CCn1c(C(=O)N(C2CC2)C2CC2)cc2c3c(ncn3C)c(Nc3cc(C)n(C)n3)nc21
Summary of the method: as §1

[10] = compound: CCn1cc(-c2ccnc3[nH]c(-c4cccc(CN(C)C)c4)cc23)c(-c2ccc(NC(=O)N(C)C)cc2)n1
Summary of the method: as §1

[11] = compound: CN(C)CC(=O)Nc1ccc2[nH]c(=O)c3ccccc3c2c1
Summary of the method: as §1

rosiglitazone = compound: CN(CCOC1=CC=C(C=C1)C[C@H]2C(=O)NC(=O)S2)C3=CC=CC=N3 (racemic) [rosiglitazone]
Summary of the method: as §1

[12] = compound: CN1C2=C(C3=C1C(=O)N(N=C3)CC4=CC(=CC=C4)N)SC(=C2)S(=O)C
Summary of the method: as §1

[13] = compound: CN1CCC(CNc2ccc3ncc(-c4cccc(OC(F)(F)F)c4)n3n2)CC1
Summary of the method: as §1

UniProt A0JNW5, sequence (A0JNW5 whole entry, looked up): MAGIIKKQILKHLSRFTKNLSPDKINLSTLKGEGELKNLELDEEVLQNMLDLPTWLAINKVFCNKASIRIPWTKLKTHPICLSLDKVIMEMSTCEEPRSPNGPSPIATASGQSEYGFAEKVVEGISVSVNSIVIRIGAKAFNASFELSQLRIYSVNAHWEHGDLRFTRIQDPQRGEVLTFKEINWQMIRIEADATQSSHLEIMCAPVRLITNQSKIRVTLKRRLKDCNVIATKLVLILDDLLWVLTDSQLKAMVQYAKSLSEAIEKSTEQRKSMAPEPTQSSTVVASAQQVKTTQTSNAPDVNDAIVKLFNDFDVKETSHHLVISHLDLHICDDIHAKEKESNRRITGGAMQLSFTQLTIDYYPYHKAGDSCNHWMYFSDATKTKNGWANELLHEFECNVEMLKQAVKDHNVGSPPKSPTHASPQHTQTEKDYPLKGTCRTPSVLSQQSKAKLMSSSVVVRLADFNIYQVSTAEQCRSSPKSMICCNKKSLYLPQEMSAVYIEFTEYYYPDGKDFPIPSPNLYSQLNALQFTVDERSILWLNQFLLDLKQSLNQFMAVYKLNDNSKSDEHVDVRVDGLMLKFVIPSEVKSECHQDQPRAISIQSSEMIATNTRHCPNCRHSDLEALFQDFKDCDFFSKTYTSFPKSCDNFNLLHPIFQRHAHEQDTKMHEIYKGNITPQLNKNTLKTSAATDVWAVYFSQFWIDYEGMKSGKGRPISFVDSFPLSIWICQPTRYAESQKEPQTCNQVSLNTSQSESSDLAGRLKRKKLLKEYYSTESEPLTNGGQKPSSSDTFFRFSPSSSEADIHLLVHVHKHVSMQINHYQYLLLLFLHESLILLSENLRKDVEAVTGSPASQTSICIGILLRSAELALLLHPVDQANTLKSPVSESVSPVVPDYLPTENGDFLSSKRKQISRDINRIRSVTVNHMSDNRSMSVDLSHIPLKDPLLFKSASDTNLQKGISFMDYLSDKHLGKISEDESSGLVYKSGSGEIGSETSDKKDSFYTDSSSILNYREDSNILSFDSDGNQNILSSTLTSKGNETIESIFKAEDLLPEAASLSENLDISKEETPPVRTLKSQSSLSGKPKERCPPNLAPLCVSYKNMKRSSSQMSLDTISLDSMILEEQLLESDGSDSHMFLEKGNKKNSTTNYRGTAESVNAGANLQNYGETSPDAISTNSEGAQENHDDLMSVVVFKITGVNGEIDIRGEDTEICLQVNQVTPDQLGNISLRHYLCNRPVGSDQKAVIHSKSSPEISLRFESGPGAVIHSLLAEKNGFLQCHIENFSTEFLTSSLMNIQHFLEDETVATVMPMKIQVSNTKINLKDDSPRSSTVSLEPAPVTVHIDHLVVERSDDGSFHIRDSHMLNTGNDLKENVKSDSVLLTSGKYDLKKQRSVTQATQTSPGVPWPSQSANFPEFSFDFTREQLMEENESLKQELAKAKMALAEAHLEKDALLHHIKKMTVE
UniProt Q9Y5L0, sequence (Q9Y5L0 whole entry, looked up): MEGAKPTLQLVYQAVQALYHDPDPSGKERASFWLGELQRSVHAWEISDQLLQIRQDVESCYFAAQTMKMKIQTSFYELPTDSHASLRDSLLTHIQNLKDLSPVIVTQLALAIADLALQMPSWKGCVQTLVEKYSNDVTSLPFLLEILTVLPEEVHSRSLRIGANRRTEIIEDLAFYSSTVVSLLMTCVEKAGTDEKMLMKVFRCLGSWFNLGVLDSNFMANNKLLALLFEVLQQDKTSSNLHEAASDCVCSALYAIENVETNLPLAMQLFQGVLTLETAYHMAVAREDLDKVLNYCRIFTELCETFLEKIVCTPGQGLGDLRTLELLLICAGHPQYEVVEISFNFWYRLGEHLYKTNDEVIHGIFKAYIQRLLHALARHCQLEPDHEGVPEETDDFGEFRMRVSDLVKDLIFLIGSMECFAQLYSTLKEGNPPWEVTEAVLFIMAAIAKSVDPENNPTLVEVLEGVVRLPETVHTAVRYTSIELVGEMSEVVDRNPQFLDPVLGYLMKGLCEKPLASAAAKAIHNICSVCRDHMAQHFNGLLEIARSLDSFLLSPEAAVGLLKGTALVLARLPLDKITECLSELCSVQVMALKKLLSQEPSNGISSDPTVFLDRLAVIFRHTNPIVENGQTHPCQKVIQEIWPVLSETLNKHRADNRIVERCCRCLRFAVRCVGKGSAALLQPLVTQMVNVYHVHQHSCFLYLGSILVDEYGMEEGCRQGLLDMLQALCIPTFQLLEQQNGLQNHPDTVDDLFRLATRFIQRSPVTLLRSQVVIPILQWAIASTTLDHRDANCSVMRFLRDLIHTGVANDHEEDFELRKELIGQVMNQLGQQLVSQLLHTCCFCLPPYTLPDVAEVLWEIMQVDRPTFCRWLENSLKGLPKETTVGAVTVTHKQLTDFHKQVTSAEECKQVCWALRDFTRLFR
UniProt Q6VEQ5, sequence (Q6VEQ5 whole entry, looked up): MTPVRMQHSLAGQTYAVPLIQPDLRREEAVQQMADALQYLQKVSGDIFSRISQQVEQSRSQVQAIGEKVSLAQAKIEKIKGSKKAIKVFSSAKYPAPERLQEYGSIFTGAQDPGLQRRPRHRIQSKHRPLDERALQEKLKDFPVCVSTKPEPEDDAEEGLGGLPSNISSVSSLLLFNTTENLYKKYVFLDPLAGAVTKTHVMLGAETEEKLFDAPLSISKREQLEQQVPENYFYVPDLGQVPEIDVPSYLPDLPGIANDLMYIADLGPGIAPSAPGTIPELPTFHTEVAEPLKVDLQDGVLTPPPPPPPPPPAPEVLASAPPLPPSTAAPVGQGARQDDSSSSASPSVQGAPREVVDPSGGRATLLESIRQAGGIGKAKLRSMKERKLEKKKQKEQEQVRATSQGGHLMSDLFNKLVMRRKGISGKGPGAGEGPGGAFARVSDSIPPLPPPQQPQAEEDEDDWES
UniProt Q7L0Y3, sequence (Q7L0Y3 whole entry, looked up): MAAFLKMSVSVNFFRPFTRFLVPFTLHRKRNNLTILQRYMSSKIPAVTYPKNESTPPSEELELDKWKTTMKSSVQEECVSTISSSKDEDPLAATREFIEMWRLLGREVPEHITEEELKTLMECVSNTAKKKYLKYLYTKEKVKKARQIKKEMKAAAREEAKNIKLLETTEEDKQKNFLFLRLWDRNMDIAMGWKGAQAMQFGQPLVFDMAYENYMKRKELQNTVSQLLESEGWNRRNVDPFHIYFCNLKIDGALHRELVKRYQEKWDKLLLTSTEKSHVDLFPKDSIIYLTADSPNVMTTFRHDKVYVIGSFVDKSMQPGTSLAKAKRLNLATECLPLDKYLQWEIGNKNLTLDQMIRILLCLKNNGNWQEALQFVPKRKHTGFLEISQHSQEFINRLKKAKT
UniProt Q9NV66, sequence (Q9NV66 whole entry, looked up): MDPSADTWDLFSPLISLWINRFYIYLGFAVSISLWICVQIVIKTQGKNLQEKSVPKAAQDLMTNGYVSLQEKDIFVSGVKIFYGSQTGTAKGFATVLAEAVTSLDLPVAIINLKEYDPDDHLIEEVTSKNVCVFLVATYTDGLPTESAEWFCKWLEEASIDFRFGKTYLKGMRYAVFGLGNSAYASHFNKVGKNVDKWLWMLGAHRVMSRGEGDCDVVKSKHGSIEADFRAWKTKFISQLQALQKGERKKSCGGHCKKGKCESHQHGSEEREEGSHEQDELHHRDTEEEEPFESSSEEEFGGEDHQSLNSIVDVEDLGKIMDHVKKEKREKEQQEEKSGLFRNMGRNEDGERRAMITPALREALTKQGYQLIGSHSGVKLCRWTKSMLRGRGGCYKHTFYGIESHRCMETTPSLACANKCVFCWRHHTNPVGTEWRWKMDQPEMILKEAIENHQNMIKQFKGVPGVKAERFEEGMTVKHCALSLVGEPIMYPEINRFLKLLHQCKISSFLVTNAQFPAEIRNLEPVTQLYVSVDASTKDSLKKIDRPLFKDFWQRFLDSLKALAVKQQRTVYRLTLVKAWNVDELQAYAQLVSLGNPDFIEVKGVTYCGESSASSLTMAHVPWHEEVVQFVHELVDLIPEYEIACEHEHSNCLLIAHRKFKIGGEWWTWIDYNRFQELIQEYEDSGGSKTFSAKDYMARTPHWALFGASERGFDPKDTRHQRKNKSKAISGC
UniProt Q86Y07, sequence (Q86Y07 whole entry, looked up): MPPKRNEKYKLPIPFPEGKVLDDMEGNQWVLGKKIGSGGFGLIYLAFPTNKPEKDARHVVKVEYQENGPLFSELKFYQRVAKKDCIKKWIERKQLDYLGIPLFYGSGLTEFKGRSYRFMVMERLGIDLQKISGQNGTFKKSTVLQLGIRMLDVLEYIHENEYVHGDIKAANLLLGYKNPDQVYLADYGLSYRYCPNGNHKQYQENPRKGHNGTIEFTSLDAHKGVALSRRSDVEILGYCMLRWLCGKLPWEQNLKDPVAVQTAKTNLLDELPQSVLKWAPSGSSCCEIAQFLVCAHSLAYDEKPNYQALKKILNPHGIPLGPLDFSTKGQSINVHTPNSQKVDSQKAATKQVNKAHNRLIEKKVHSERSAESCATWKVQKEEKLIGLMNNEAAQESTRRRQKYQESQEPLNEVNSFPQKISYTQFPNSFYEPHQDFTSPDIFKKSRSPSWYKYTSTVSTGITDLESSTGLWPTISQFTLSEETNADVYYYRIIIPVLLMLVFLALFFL

Target | log2 fold change [1] | log2 fold change [2] | log2 fold change [3] | log2 fold change [4] | log2 fold change (Nexturastat A) | log2 fold change (vemurafenib) | log2 fold change [5] | log2 fold change [6] | log2 fold change (givinostat) | log2 fold change (barasertib) | log2 fold change [7] | log2 fold change (volasertib) | log2 fold change [8] | log2 fold change (epoxomicin) | log2 fold change [9] | log2 fold change [10] | log2 fold change [11] | log2 fold change (rosiglitazone) | log2 fold change [12] | log2 fold change [13]
TRMT10C (UniProt Q7L0Y3) | 0.013 | -0.051 | 0.017 | 0.007 | -0.095 | 0.015 | 0.042 | -0.013 | -0.022 | 0.041 | -0.161 | -0.416 (active) | 0.07 | 0.046 | -0.064 | -0.057 | 0.018 | 0.021 | 0.008 | 0.003
VRK2 (UniProt Q86Y07) | -0.072 | -0.05 | 0.01 | 0.015 | 0.04 | 0.006 | 0.044 | 0.025 | 0.03 | 0.01 | 0.034 | -0.049 | 0.054 | 0.021 | -0.072 | -0.005 | -0.009 | 0.019 | -0.04 | 0.229 (active)
WASH2P (UniProt Q6VEQ5) | -0.001 | -0.034 | 0.019 | 0 | 0.139 | 0.03 | -0.01 | 0.026 | -0.007 | 0.043 | -0.071 | -0.163 | 0.024 | 0 | 0.002 | 0.037 | 0.021 | 0.033 | 0.012 | -0.067
TNPO3 (UniProt Q9Y5L0) | 0.028 | 0.004 | 0.057 | 0.003 | -0.036 | 0.069 | 0.08 | 0.003 | 0.029 | 0.019 | -0.182 | -0.406 (active) | 0.039 | 0.041 | 0.002 | -0.075 | 0.041 | 0.046 | -0.036 | -0.128
WASHC2A (UniProt Q641Q2) | -0.053 | -0.012 | -0.039 | -0.014 | 0.004 | -0.041 | -0.005 | 0.085 | 0.004 | 0.032 | -0.058 | -0.15 | 0.026 | 0.022 | 0.018 | 0.052 | -0.046 | -0.004 | 0.037 | -0.18
UHRF1BP1L (UniProt A0JNW5) | -0.079 | -0.031 | -0.038 | -0.032 | -0.054 | -0.039 | -0.033 | 0.027 | -0.033 | 0 | 0.165 | 0.034 | -0.009 | -0.022 | -0.018 | -0.086 | 0.02 | 0.028 | -0.079 | 0.1
TYW1 (UniProt Q9NV66) | 0.027 | -0.017 | 0.023 | 0.074 | -0.08 | 0.025 | 0.084 | 0.069 | -0.025 | 0.045 | -0.02 | -0.341 (active) | 0.052 | 0.03 | -0.009 | -0.002 | 0.031 | 0.036 | 0.014 | 0.088
TOP2A isoform 4 (UniProt P11388) | 0.081 | -0.006 | -0.083 | -0.094 | 0.234 | -0.213 | 0.042 | 0.182 | 0.207 | -0.054 | 0.198 | 0.226 | 0.106 | -0.231 | 0.052 | 0.156 | -0.194 | -0.169 | 0.526 | 0.128
